From PubChem BioAssay (EPA / NIEHS)
Several values for one entry are separate records, joined by “and”; a condition that tells them apart may be missing. Equal values may be shown once. Records with an inconclusive call do not appear. A structure can be active in one record and inactive in another. Activity calls are given as the source filed them. How the source made its calls, unless noted: active means hit-call score of the fitted dose curve at least 0.9, where 1 is the maximum; inactive means score below 0.9.

Experiments:
DIO1 (gene 1733) = experiment: CCTE_GLTED_hDIO1: CCTE's human Deiodinase 1 (DIO1) Inhibition Assay, Great Lakes Toxicology and Ecology Division (GLTED) Lab (AID 2283987; active means hit-call score of the fitted dose curve at least 0.9, where 1 is the maximum;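 further: isolated human DIO1 enzyme in a cell-free setup rather than cells; enzyme activity read as free iodide liberated from substrate via Sandell-Kolthoff colorimetry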)
How it was run: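 Cell-free hDIO1 assay, triplicate plates. Absorbance of the Sandell-Kolthoff reaction reports enzyme-liberated iodide; iodinated chemicals or nitrite, iron and thiocyanate may interfere.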

[1] = CCTE_Shafer_MEA_acute_spike_number: CCTE's Neural Acute Assay for Total Number of Spikes, Shafer Lab (AID 2284008);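 on AC50: curve fitted for decrease in spike count so AC50 reflects inhibitors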
How it was run: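 Cortical neurons from rat, matured to DIV 13 or 15 on microelectrode arrays, are recorded at 37 C before and during 40-min exposure to 0.03-40 uM compound. Wells need >/= 10 active electrodes.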

[2] = biological target: Nucleoli Translocation, AR (gene 367) (UniProt P10275); experiment: UPITT_HCI_U2OS_AR_TIF2_Nucleoli_Antagonist: University of Pittsburgh U2OS Androgen Receptor-Transcriptional Intermediary Factor 2 (AR-TIF2) Antagonism High Content Imaging Assay for Nucleoli Translocation (AID 2283997; active means hit-call score of the fitted dose curve at least 0.9, where 1 is the maximum)
Sequence of Nucleoli Translocation, AR (gene 367) (P10275 whole entry, looked up, the tested form may be a part): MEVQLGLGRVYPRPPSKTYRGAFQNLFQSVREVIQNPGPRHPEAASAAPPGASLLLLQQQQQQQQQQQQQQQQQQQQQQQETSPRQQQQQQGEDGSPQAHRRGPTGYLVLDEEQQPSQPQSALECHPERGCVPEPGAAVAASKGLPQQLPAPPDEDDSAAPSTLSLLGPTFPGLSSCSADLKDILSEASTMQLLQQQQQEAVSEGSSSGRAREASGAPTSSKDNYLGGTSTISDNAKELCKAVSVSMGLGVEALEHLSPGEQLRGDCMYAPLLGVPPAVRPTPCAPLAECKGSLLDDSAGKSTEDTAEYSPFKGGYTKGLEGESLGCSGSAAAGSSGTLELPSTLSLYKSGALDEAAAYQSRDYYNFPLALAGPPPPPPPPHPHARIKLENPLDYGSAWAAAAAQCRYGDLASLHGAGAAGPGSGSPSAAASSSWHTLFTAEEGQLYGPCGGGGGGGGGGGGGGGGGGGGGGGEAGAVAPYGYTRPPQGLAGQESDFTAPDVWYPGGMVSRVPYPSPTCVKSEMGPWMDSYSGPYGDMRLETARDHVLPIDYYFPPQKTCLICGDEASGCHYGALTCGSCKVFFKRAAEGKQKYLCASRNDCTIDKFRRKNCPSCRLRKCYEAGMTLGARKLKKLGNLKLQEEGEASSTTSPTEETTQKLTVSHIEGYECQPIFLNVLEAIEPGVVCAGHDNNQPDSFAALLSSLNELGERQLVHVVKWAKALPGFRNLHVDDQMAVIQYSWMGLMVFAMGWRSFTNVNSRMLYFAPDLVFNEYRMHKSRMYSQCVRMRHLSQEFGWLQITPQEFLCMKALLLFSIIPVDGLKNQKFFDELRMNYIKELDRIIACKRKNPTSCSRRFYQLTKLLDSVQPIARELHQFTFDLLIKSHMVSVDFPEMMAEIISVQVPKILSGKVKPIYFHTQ
How it was run: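 Compounds are added at 20 uM final concentration in 0.2% DMSO to U2OS cells carrying AR-RFP and TIF2-GFP fusions. Nucleolar AR-RFP fluorescence is then quantified by automated imaging. Antagonism is fitted positively against DHT baseline.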

[3] = biological target: Nucleoli Translocation, AR (gene 367) (UniProt P10275); experiment: UPITT_HCI_U2OS_AR_TIF2_Nucleoli_Agonist: University of Pittsburgh U2OS Androgen Receptor-Transcriptional Intermediary Factor 2 (AR-TIF2) Agonism High Content Imaging Assay for Nucleoli Translocation (AID 2283998; active means hit-call score of the fitted dose curve at least 0.9, where 1 is the maximum)
How it was run: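 Red-tagged human androgen receptor co-expressed with GFP-tagged TIF2 serves as the binding reporter. Primary testing used 20 uM final (0.2% DMSO); follow-up dose response covered 0.195 to 50 uM final (0.5% DMSO).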

[4] = biological target: Ratio of Nucleoli Translocation and Cytoplasm, AR (gene 367) (UniProt P10275); experiment: UPITT_HCI_U2OS_AR_TIF2_Nucleoli_Cytoplasm_Ratio_Antagonist: University of Pittsburgh U2OS Androgen Receptor-Transcriptional Intermediary Factor 2 (AR-TIF2) Antagonism High Content Imaging Assay for Ratio of Nucleoli Translocation and Cytoplasm (AID 2283999; active means hit-call score of the fitted dose curve at least 0.9, where 1 is the maximum;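 further: antagonists lower the DHT-driven ratio of nucleolar to cytoplasmic red signal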)
Sequence of Ratio of Nucleoli Translocation and Cytoplasm, AR (gene 367) (P10275 whole entry, looked up): as the sequence (P10275 whole entry, looked up, the tested form may be a part) above
How it was run: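 High-content imaging of red fluorescence ratio, nucleoli versus cytoplasm, in U2OS expressing AR-RFP and TIF2-GFP, fitted relative to DHT. Compounds tested once at 20 uM final, then 0.195 to 50 uM final in serial dilution.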

[5] = biological target: Ratio of Nucleoli Translocation and Cytoplasm, AR (gene 367) (UniProt P10275); experiment: UPITT_HCI_U2OS_AR_TIF2_Nucleoli_Cytoplasm_Ratio_Agonist: University of Pittsburgh U2OS Androgen Receptor-Transcriptional Intermediary Factor 2 (AR-TIF2) Agonism High Content Imaging Assay for Ratio of Nucleoli Translocation and Cytoplasm (AID 2284000; active means hit-call score of the fitted dose curve at least 0.9, where 1 is the maximum;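 further: hits raise the red nucleolar to cytoplasm ratio above vehicle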)
How it was run: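 Human osteosarcoma U2OS line, AR-RFP plus TIF2-GFP; compounds 0.195–50 uM final, 0.5% DMSO. Readout: nucleolar/cytoplasmic RFP ratio by HCI, positive direction vs DMSO baseline.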

[6] = CCTE_Harrill_HTTr_Viability_PRF_DMEM_6hr: (Pilot) CCTE's 6-hour Cell Viability Assessment for the High-Throughput Transcriptomics (HTTr) Platform, in MCF-7 cells cultured phenol red-free DMEM + 10% charcoal-stripped fetal bovine serum, Harrill Lab (AID 2283976)
How it was run: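 Membrane integrity by high-content imaging of propidium iodide uptake, six hours after dosing with eight concentrations. Cells: MCF-7 grown in phenol red-free DMEM plus 10% charcoal-stripped serum; DMSO serves as baseline for bidirectional fits.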

[7] = CCTE_Harrill_HTTr_Viability_PRF_DMEM_12hr: (Pilot) CCTE's 12-hour Cell Viability Assessment for the High-Throughput Transcriptomics (HTTr) Platform, in MCF-7 cells cultured in phenol red-free DMEM + 10% charcoal-stripped fetal bovine serum, Harrill Lab (AID 2283977)
How it was run: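 Membrane integrity was scored via propidium iodide dye exclusion imaging, fitted in both directions relative to DMSO. Compounds ran as eight-point dilutions for 12 hours on MCF-7 grown in phenol red-free DMEM plus 10% charcoal-stripped serum.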

[8] = TOX21_TR_RXR_BLA_Antagonist_Followup_viability: Viability Assessment in the Tox21 Thyroid Hormone Receptor beta Retinoid X Receptor alpha (RXRa) Antagonism Beta-lactamase (BLA) Follow-Up Assay (AID 2283979; active means hit-call score of the fitted dose curve at least 0.9, where 1 is the maximum)
How it was run: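 RXRa-bla HEK293T cells (2,500/well, phenol red-free DMEM, 2% charcoal-stripped FBS) were attached 5 h, then exposed to compounds at 11 concentrations in triplicate for 16 h at 37C. Viability measured by CellTiter-Glo ATP luminescence, bidirectional fitting versus DMSO.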

[9] = CCTE_Harrill_HTTr_Viability_PRF_DMEM_24hr: (Pilot) CCTE's 24-hour Cell Viability Assessment for the High-Throughput Transcriptomics (HTTr) Platform, in MCF-7 cells cultured in phenol red-free DMEM + 10% charcoal-stripped fetal bovine serum, Harrill Lab (AID 2283980)
How it was run: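 Propidium iodide exclusion imaged at 24 h after dosing scores viability; cells were MCF-7 grown in phenol red-free DMEM plus 10% charcoal-stripped serum, tested in eight concentrations, fitted in both directions against DMSO.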

[10] = CCTE_Harrill_HTTr_Apoptosis_DMEM_6hr: (Pilot) CCTE's 6-hour Apoptosis Assessment for the High-Throughput Transcriptomics (HTTr) Platform, in MCF-7 cells cultured in DMEM + 10% fetal bovine serum, Harrill Lab (AID 2283981)
How it was run: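 MCF-7 cells grown in DMEM + 10% FBS were exposed for 6 hours to an eight-point dilution series. CellEvent Caspase 3/7 Green signal was imaged; activity fitted bidirectionally against DMSO.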

[11] = CCTE_Harrill_HTTr_Apoptosis_DMEM_12hr: (Pilot) CCTE's 12-hour Apoptosis Assessment for the High-Throughput Transcriptomics (HTTr) Platform, in MCF-7 cells cultured in DMEM + 10% fetal bovine serum, Harrill Lab (AID 2283982)
How it was run: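 Caspase-3/7 activity was measured by high-content imaging (CellEvent Caspase 3/7 Green) after a 12-hour exposure of MCF-7 cells grown in DMEM with 10% FBS. Eight-point concentration series, fitted bidirectionally against vehicle.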

[12] = CCTE_Harrill_HTTr_Apoptosis_DMEM_24hr: (Pilot) CCTE's 24-hour Apoptosis Assessment for the High-Throughput Transcriptomics (HTTr) Platform, in MCF-7 cells cultured in DMEM + 10% fetal bovine serum, Harrill Lab (AID 2283983)
How it was run: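 Caspase-3/7 activity read by high-content imaging (CellEvent Green reagent) 24 h after dosing. MCF-7 cells grown in DMEM with 10% FBS received an eight-point concentration series; fits were bidirectional versus DMSO.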

[13] = CCTE_Harrill_HTTr_Apoptosis_PRF_DMEM_6hr: (Pilot) CCTE's 6-hour Apoptosis Assessment for the High-Throughput Transcriptomics (HTTr) Platform, in MCF-7 cells cultured phenol red-free DMEM + 10% charcoal-stripped fetal bovine serum, Harrill Lab (AID 2283984)
How it was run: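 Caspase-3/7 activity (CellEvent Green) read by high-content imaging 6 h after dosing, eight concentrations. Cells: MCF-7, phenol red-free DMEM with 10% charcoal-stripped serum. Curves fit both directions against DMSO.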

[14] = CCTE_Harrill_HTTr_Apoptosis_PRF_DMEM_12hr: (Pilot) CCTE's 12-hour Apoptosis Assessment for the High-Throughput Transcriptomics (HTTr) Platform, in MCF-7 cells cultured in phenol red-free DMEM + 10% charcoal-stripped fetal bovine serum, Harrill Lab (AID 2283985)
How it was run: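 Caspase-3/7 activity by CellEvent Green high content imaging after 12 h compound exposure (eight concentrations) in MCF-7 grown in phenol red-free DMEM plus 10% charcoal-stripped serum; DMSO as baseline.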

[15] = CCTE_Harrill_HTTr_Apoptosis_PRF_DMEM_24hr: (Pilot) CCTE's 24-hour Apoptosis Assessment for the High-Throughput Transcriptomics (HTTr) Platform, in MCF-7 cells cultured in phenol red-free DMEM + 10% charcoal-stripped fetal bovine serum, Harrill Lab (AID 2283986)
How it was run: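 Eight concentrations tested for 24 h on MCF-7 grown in charcoal-stripped serum, phenol red-free DMEM. High content imaging of CellEvent Caspase 3/7 Green signal gives apoptosis read-out, fitted both ways relative to DMSO.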

[16] = CCTE_Simmons_MITO_basal_resp_rate: CCTE's HepG2 Seahorse XF Respirometric Screening Assay at Basal Respiratory State, Simmons Lab (AID 2284001); details: actives raise or lower the signal
How it was run: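 Basal-phase OCR of HepG2 cells on a Seahorse XF96, analysed by bidirectional fit relative to DMSO vehicle; chemicals at 7 concentrations, 125 nM–100 uM final; three biological replicates; fenpyroximate and 2,4-dinitrophenol positive controls.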

[17] = CCTE_Simmons_MITO_max_resp_rate: CCTE's HepG2 Seahorse XF Respirometric Screening Assay at Maximal Respiratory State [uncoupled], Simmons Lab (AID 2284002); details: actives raise or lower the signal
How it was run: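 Maximal respiration in HepG2 cells is recorded as OCR by Seahorse XF following FCCP injection. Compounds span 125 nM–100 uM final; activity is called in either direction against DMSO.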

[18] = CCTE_Simmons_MITO_inhib_resp_rate: CCTE's HepG2 Seahorse XF Respirometric Screening Assay at Inhibited Respiratory State [full ETC block], Simmons Lab (AID 2284006); details: actives raise or lower the signal
How it was run: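 This endpoint is the respiration rate remaining after rotenone/antimycin A block, in HepG2 cells on a Seahorse XF96. Chemicals spanned 125 nM–100 uM final, in three biological replicates. OCR was read every 6 minutes for 72 minutes and compared with DMSO vehicle.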

[19] = CCTE_Simmons_MITO_viability: CellTiter-Glo Viability Assessment for CCTE's HepG2 Seahorse XF Respirometric Screening Assay [post-hoc], Simmons Lab (AID 2284007; active means hit-call score of the fitted dose curve at least 0.9, where 1 is the maximum;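 on AC50: cells exposed to chemical for 90 min before the ATP read; actives lower ATP signal relative to DMSO baseline meaning reduced viability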)
How it was run: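 Luciferase-coupled ATP read-out after the Seahorse run: HepG2 cells treated 90 minutes with test chemical, 7-point series of 125 nM–100 uM final, in triplicate biological runs. Vehicle DMSO; dichlone as positive control over 8 concentrations.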

Measured: AC50

CCOC(=O)CC(SP(=O)(OC)OC)C(=O)OCC (stereo not given)
inactive: DIO1 (gene 1733) | [1]

CCCCOC(=O)c1ccccc1C(=O)O
inactive: [2] | [3] | [4] | [5]

CCCOc1nn(C(=O)NS(=O)(=O)c2ccccc2C(=O)OC)c(=O)n1C
inactive: [2] | [3] | [4] | [5]

Cc1nn(-c2cc(NS(C)(=O)=O)c(Cl)cc2Cl)c(=O)n1C(F)F
inactive: [2] | [3] | [4] | [5]

CON=C(C(=O)OC)c1ccccc1CON=C(C)c1cccc(C(F)(F)F)c1
inactive: [6] | [7] | [8] | [9] | [10] | [11] | [12] | [13] | [14] | [15] | [19]
active: [16] 8.73 µM | [17] 7.03 µM | [18] 14.8 µM | [1] 183 nM

Nc1c(Cl)cc([N+](=O)[O-])cc1Cl
inactive: [3] | [4] | [5] | [1]
active: [2] 41.7 µM

O=[N+]([O-])c1cc(C(F)(F)F)c(Cl)c([N+](=O)[O-])c1Nc1ncc(C(F)(F)F)cc1Cl
inactive: [17] | [18] | [19]
active: DIO1 (gene 1733) 19.4 µM | [16] 14.2 µM | [1] 351 nM

CSC1=N[C@@](C)(c2ccccc2)C(=O)N1Nc1ccccc1
active: [16] 50 µM | [17] 41 µM | [1] 5800 nM
inactive: [8] | [18] | [19] | [1]

C=C(C)[C@H]1Cc2c(ccc3c2O[C@@H]2COc4cc(OC)c(OC)cc4[C@@H]2C3=O)O1
active: [9] 0.0246 µM | [2] 50 µM | [16] 0.108 µM | [17] 0.0663 µM | [18] 0.0842 µM | [19] 13.3 µM | [1] 2810 nM
inactive: [6] | [7] | [8] | [10] | [11] | [12] | [13] | [14] | [15] | [3] | [4] | [5]

CC(C1CC1)C(O)(Cn1cncn1)c1ccc(Cl)cc1 (stereo not given)
inactive: [6] | [7] | [9] | [10] | [11] | [12] | [13] | [14] | [15] | [18] | [19]
active: [16] 35.3 µM | [17] 50 µM

CCNc1nc(Cl)nc(NC(C)(C)C#N)n1
inactive: [6] | [7] | [9] | [10] | [11] | [12] | [13] | [14] | [15]

COP(=O)(OC)OC(Br)C(Cl)(Cl)Br (stereo not given)
inactive: [4] | [16] | [17] | [18]
active: [2] 13.6 µM | [3] 79 µM | [5] 77.9 µM | [19] 50 µM

CC[C@H](C)[C@H]1O[C@]2(C=C[C@@H]1C)C[C@@H]1C[C@@H](C/C=C(\C)[C@@H](O[C@H]3C[C@H](OC)[C@@H](O[C@H]4C[C@H](OC)[C@@H](NC)[C@H](C)O4)[C@H](C)O3)[C@@H](C)/C=C/C=C3\CO[C@@H]4[C@H](O)C(C)=C[C@@H](C(=O)O1)[C@]34O)O2
active: DIO1 (gene 1733) 26 µM | [16] 25.7 µM | [17] 97.8 µM | [18] 84.7 µM | [19] 86.9 µM | [1] 4.95 nM and 26.8 nM

CN(C)[C@@H]1C(=O)C(C(N)=O)=C(O)[C@@]2(O)C(=O)C3=C(O)c4c(O)cccc4[C@@](C)(O)[C@H]3[C@H](O)[C@@H]12
inactive: [16] | [17] | [18] | [1]
active: DIO1 (gene 1733) 29.8 µM and 15.9 µM and 27.1 µM

CCc1cccc(CC)c1N(COC)C(=O)CCl
inactive: [3] | [5] | [18] | [19]
active: [2] 20.1 µM | [4] 12.8 µM | [16] 36.6 µM | [17] 13.8 µM

CNC(=O)ON=C(SC)C(=O)N(C)C
inactive: [2] | [3] | [4] | [1]

CCCOCC(=Nc1ccc(Cl)cc1C(F)(F)F)n1ccnc1
active: DIO1 (gene 1733) 16.2 µM | [17] 15.4 µM | [19] 18.2 µM | [1] 568 nM
inactive: [16] | [18]
